Source: PubChem BioAssay (NCI)
This is part of a sample that, as a whole, favours compounds with a hit. Of some 83,000 tested, about 20% had one in any assay.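 Method: cells in 96-well plates; compound added at one concentration; 48 h incubation; percent growth measured; values under 10 scored active.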 Activity calls are given as the source filed them.

Assays:
Experiment in all cases: NCI-60 one-dose screen, 48 h (100 = growth as untreated, 0 = no growth, -100 = all killed)
Conditions in all cases: 10 µM unless noted
SK-MEL-2 melanoma = tested on: SK-MEL-2 melanoma
EKVX NSCLC = tested on: EKVX NSCLC
SN12C renal = tested on: SN12C renal
UO-31 renal = tested on: UO-31 renal
TK-10 renal = tested on: TK-10 renal
ACHN renal = tested on: ACHN renal
A498 renal = tested on: A498 renal
CCRF-CEM leukemia = tested on: CCRF-CEM leukemia
MOLT-4 leukemia = tested on: MOLT-4 leukemia
SR leukemia = tested on: SR leukemia
RPMI-8226 leukemia = tested on: RPMI-8226 leukemia
OVCAR-8 ovarian = tested on: OVCAR-8 ovarian
OVCAR-5 ovarian = tested on: OVCAR-5 ovarian
OVCAR-4 ovarian = tested on: OVCAR-4 ovarian
SK-OV-3 ovarian = tested on: SK-OV-3 ovarian
IGROV1 ovarian = tested on: IGROV1 ovarian
OVCAR-3 ovarian = tested on: OVCAR-3 ovarian
HS 578T breast = tested on: HS 578T breast
T-47D breast = tested on: T-47D breast
NCI/ADR-RES ovarian = tested on: NCI/ADR-RES ovarian

Measured: growth

Cc1[nH]c(N=Nc2ccccc2)nc1N=Nc1ccccc1
inactive: SK-MEL-2 melanoma 39.8% | EKVX NSCLC 20.5% | SN12C renal 39.2% | TK-10 renal 13.1% | A498 renal 35% | MOLT-4 leukemia 13.8% | SR leukemia 23.1% | OVCAR-8 ovarian 14.7% | OVCAR-5 ovarian 18.8% | OVCAR-4 ovarian 30.3% | SK-OV-3 ovarian 39% | OVCAR-3 ovarian 33.2% | HS 578T breast 61.5% | T-47D breast 30.5%
active: UO-31 renal -22% | ACHN renal 7.3% | CCRF-CEM leukemia -24.1% | RPMI-8226 leukemia -2.66% | IGROV1 ovarian -22.8%

COc1ccc(NC(=O)c2sc3nc(C)c(C(C)=O)cc3c2N)cc1
inactive: SK-MEL-2 melanoma 98.5% | EKVX NSCLC 97.2% | SN12C renal 101% | UO-31 renal 105% | TK-10 renal 75.2% | ACHN renal 95.3% | A498 renal 71.1% | CCRF-CEM leukemia 92.2% | MOLT-4 leukemia 84.9% | SR leukemia 84.3% | RPMI-8226 leukemia 85.6% | OVCAR-8 ovarian 91.9% | OVCAR-5 ovarian 91.3% | OVCAR-4 ovarian 95.7% | SK-OV-3 ovarian 99.3% | IGROV1 ovarian 115% | OVCAR-3 ovarian 109% | HS 578T breast 105% | NCI/ADR-RES ovarian 98.9% | T-47D breast 82.7%

CCC1=C[C@H]2CN(CCc3c([nH]c4ccccc34)[C@@](C(=O)OC)(c3cc4c(cc3OC)N(C)[C@H]3[C@@](O)(C(=O)OC)[C@H](OC(C)=O)[C@]5(CC)[C@@H]6C[C@@H]6CN6CC[C@]43[C@@H]65)C2)C1
active: A498 renal -15.2% | CCRF-CEM leukemia -5.97% | MOLT-4 leukemia 4.19% | SR leukemia -9.46% | RPMI-8226 leukemia -25.3% | OVCAR-8 ovarian 8.29% | OVCAR-3 ovarian 0.761%
inactive: SK-MEL-2 melanoma 13.2% | EKVX NSCLC 35.5% | SN12C renal 30.1% | UO-31 renal 14.7% | TK-10 renal 28.9% | ACHN renal 19.1% | OVCAR-5 ovarian 42% | OVCAR-4 ovarian 37.6% | SK-OV-3 ovarian 17.9% | IGROV1 ovarian 21.6% | HS 578T breast 10.8% | T-47D breast 70%

Cc1cccc(C)c1NCc1nnc(-c2ccc(O)cc2)o1
inactive: SK-MEL-2 melanoma 104% | EKVX NSCLC 90.6% | SN12C renal 102% | UO-31 renal 85.5% | TK-10 renal 104% | ACHN renal 98.6% | A498 renal 107% | CCRF-CEM leukemia 94.8% | MOLT-4 leukemia 108% | SR leukemia 119% | RPMI-8226 leukemia 95.5% | OVCAR-8 ovarian 107% | OVCAR-5 ovarian 95.5% | OVCAR-4 ovarian 99% | SK-OV-3 ovarian 114% | IGROV1 ovarian 99.9% | OVCAR-3 ovarian 99.4% | NCI/ADR-RES ovarian 96.8% | T-47D breast 91.5%
active: HS 578T breast -4.35%

C=CCn1c(SCC(=O)Nc2ccc(C(=O)/C=C/c3cc(OC)c(OC)c(OC)c3)cc2)nnc1-c1ccc(Cl)cc1
inactive: SK-MEL-2 melanoma 26.3% | EKVX NSCLC 21.6% | SN12C renal 27.9% | UO-31 renal 26.5% | TK-10 renal 35.9% | ACHN renal 37.4% | A498 renal 15.6% | OVCAR-5 ovarian 88.9% | OVCAR-4 ovarian 37.3% | SK-OV-3 ovarian 51.4% | IGROV1 ovarian 14.3% | HS 578T breast 48.6% | T-47D breast 18.1%
active: CCRF-CEM leukemia 6.62% | MOLT-4 leukemia 7.87% | SR leukemia 3.83% | RPMI-8226 leukemia -21.6% | OVCAR-8 ovarian 7.91% | OVCAR-3 ovarian -41.9%

COC(=O)c1cncc(C(=O)Nc2ccc(-n3cnc4ccccc43)cc2)c1
inactive: SK-MEL-2 melanoma 105% | EKVX NSCLC 100% | SN12C renal 101% | UO-31 renal 93.8% | TK-10 renal 96.2% | ACHN renal 90.4% | A498 renal 88.3% | CCRF-CEM leukemia 98% | MOLT-4 leukemia 90.2% | SR leukemia 75.4% | RPMI-8226 leukemia 74.5% | OVCAR-8 ovarian 97.2% | OVCAR-5 ovarian 101% | OVCAR-4 ovarian 107% | SK-OV-3 ovarian 108% | IGROV1 ovarian 90.5% | OVCAR-3 ovarian 108% | HS 578T breast 107% | NCI/ADR-RES ovarian 94.9% | T-47D breast 74.8%

CC1(c2ccccc2Cl)NC(=O)NC1=O (centres undefined)
inactive: SK-MEL-2 melanoma 95.6% | EKVX NSCLC 105% | SN12C renal 105% | UO-31 renal 94% | TK-10 renal 90% | ACHN renal 108% | A498 renal 94.9% | CCRF-CEM leukemia 101% | MOLT-4 leukemia 94.5% | SR leukemia 98.5% | RPMI-8226 leukemia 102% | OVCAR-8 ovarian 102% | OVCAR-5 ovarian 106% | OVCAR-4 ovarian 109% | SK-OV-3 ovarian 97.3% | IGROV1 ovarian 106% | OVCAR-3 ovarian 106% | HS 578T breast 99.7% | T-47D breast 79.3%

Nc1ccccc1NC(=O)c1ccc(CSc2nc(N3CCOCC3)c3cccn3n2)cc1
inactive: EKVX NSCLC 25.8% | SN12C renal 16.6% | ACHN renal 16.3% | SR leukemia 13.4% | OVCAR-8 ovarian 15.9% | OVCAR-5 ovarian 29.5% | OVCAR-4 ovarian 42% | IGROV1 ovarian 21.5% | HS 578T breast 23.1%
active: SK-MEL-2 melanoma -28.9% | UO-31 renal -24.8% | TK-10 renal -10.7% | A498 renal -12.1% | CCRF-CEM leukemia 5.4% | MOLT-4 leukemia 1.08% | RPMI-8226 leukemia -4.81% | SK-OV-3 ovarian 6.2% | OVCAR-3 ovarian 1.87% | T-47D breast -1.13%

CCCn1c2cc(OCc3cn(-c4ccc(Cl)cc4)nn3)ccc2c2ccnc(C)c21
inactive: SK-MEL-2 melanoma 87% | EKVX NSCLC 80.1% | SN12C renal 34.2% | UO-31 renal 46.4% | TK-10 renal 113% | ACHN renal 34.3% | A498 renal 76.2% | CCRF-CEM leukemia 56.8% | MOLT-4 leukemia 57.1% | RPMI-8226 leukemia 23.3% | OVCAR-8 ovarian 49.9% | OVCAR-5 ovarian 78% | OVCAR-4 ovarian 55.5% | SK-OV-3 ovarian 73.9% | IGROV1 ovarian 74% | OVCAR-3 ovarian 59.3% | HS 578T breast 75% | T-47D breast 52.2%
active: SR leukemia -32.4%

CC(C)(C)c1nc2c(s1)c1nc(N)ncc1c1ccc(NS(=O)(=O)c3c(F)cccc3F)c(F)c12
inactive: SK-MEL-2 melanoma 50% | EKVX NSCLC 60.5% | SN12C renal 58.9% | UO-31 renal 28.9% | TK-10 renal 64.4% | ACHN renal 22.6% | CCRF-CEM leukemia 73.3% | MOLT-4 leukemia 59.5% | SR leukemia 42.3% | RPMI-8226 leukemia 68.9% | OVCAR-8 ovarian 61.1% | OVCAR-5 ovarian 104% | OVCAR-4 ovarian 60.7% | SK-OV-3 ovarian 13.7% | IGROV1 ovarian 38.5% | OVCAR-3 ovarian 80.7% | HS 578T breast 60.4% | T-47D breast 42.9%
active: A498 renal -2.96%

COc1cc(NC(=O)Nc2cnc(Nc3ccc(N4CCOCC4)cc3)nc2Oc2ccc(F)cc2)cc(OC)c1
inactive: SK-MEL-2 melanoma 101% | EKVX NSCLC 108% | SN12C renal 61.8% | UO-31 renal 93% | TK-10 renal 116% | ACHN renal 99.9% | A498 renal 102% | CCRF-CEM leukemia 92.9% | MOLT-4 leukemia 77.2% | SR leukemia 66.2% | RPMI-8226 leukemia 81.3% | OVCAR-8 ovarian 73.4% | OVCAR-5 ovarian 113% | OVCAR-4 ovarian 60% | SK-OV-3 ovarian 102% | IGROV1 ovarian 94.2% | OVCAR-3 ovarian 97.8% | HS 578T breast 85.7% | T-47D breast 53.5%

Cc1ccc(CS/C(=C\c2ccc([N+](=O)[O-])cc2)C(=O)c2ccc(F)cc2)cc1
inactive: SK-MEL-2 melanoma 74.5% | EKVX NSCLC 64% | SN12C renal 45.9% | UO-31 renal 46.7% | TK-10 renal 91.7% | ACHN renal 60.1% | A498 renal 89.4% | OVCAR-8 ovarian 57.1% | OVCAR-5 ovarian 97.7% | OVCAR-4 ovarian 60.6% | SK-OV-3 ovarian 79.2% | IGROV1 ovarian 58.5% | OVCAR-3 ovarian 60.1% | T-47D breast 49.6%
active: CCRF-CEM leukemia 5.04% | MOLT-4 leukemia 3.17% | SR leukemia 0.11% | RPMI-8226 leukemia -18.3% | HS 578T breast 8.91%

CCOC(=O)c1c(C)nc2c(c1N)/C(=C/c1ccc[nH]1)C(=O)N2Cc1ccc(C(F)(F)F)cc1
inactive: SK-MEL-2 melanoma 75.5% | EKVX NSCLC 53.7% | SN12C renal 49.4% | UO-31 renal 35.4% | TK-10 renal 49.3% | ACHN renal 26.1% | A498 renal 57.5% | CCRF-CEM leukemia 75% | MOLT-4 leukemia 78.4% | SR leukemia 62.5% | RPMI-8226 leukemia 104% | OVCAR-8 ovarian 28.5% | OVCAR-5 ovarian 74.5% | OVCAR-4 ovarian 12.6% | SK-OV-3 ovarian 21.9% | IGROV1 ovarian 54.7% | OVCAR-3 ovarian 47.7% | HS 578T breast 38% | NCI/ADR-RES ovarian 49.7% | T-47D breast 24.8%

COc1ccc(C(=O)c2cc(OC)c(OC)c(OC)c2)cc1OC(=O)C(Cl)(Cl)Cl
active: CCRF-CEM leukemia 8.37% | SR leukemia 6.59% | OVCAR-8 ovarian 2.55% | SK-OV-3 ovarian 8.13% | OVCAR-3 ovarian -13.5% | NCI/ADR-RES ovarian 9.28%
inactive: SK-MEL-2 melanoma 29.8% | EKVX NSCLC 61.3% | SN12C renal 30.9% | UO-31 renal 39.1% | TK-10 renal 65.6% | ACHN renal 31.8% | A498 renal 46.5% | MOLT-4 leukemia 11.8% | RPMI-8226 leukemia 17.9% | OVCAR-5 ovarian 63.8% | OVCAR-4 ovarian 59.7% | IGROV1 ovarian 15.9% | HS 578T breast 38.9% | T-47D breast 63%

CC1CCN(CCCCCOc2ccc3oc4cc(Cl)ccc4c(=O)c3c2)CC1
inactive: SK-MEL-2 melanoma 88% | EKVX NSCLC 83.8% | SN12C renal 63.5% | UO-31 renal 67.7% | TK-10 renal 78% | ACHN renal 83.1% | A498 renal 85.2% | CCRF-CEM leukemia 65.5% | MOLT-4 leukemia 29.7% | SR leukemia 16.5% | RPMI-8226 leukemia 50.4% | OVCAR-8 ovarian 73.6% | OVCAR-5 ovarian 64.8% | OVCAR-4 ovarian 75.2% | SK-OV-3 ovarian 96.5% | IGROV1 ovarian 51.8% | OVCAR-3 ovarian 73.3% | HS 578T breast 84.8% | T-47D breast 64.6%

C=C1C(=O)O[C@H]2[C@H]1CC/C(COC(=O)n1ccnc1)=C\CC[C@@]1(C)O[C@@H]21
inactive: SK-MEL-2 melanoma 89.4% | EKVX NSCLC 80.9% | SN12C renal 96.2% | UO-31 renal 73.3% | TK-10 renal 94.7% | ACHN renal 82.8% | A498 renal 125% | CCRF-CEM leukemia 74.3% | MOLT-4 leukemia 83.4% | SR leukemia 77.5% | RPMI-8226 leukemia 85.3% | OVCAR-8 ovarian 99.8% | OVCAR-5 ovarian 117% | OVCAR-4 ovarian 103% | SK-OV-3 ovarian 102% | IGROV1 ovarian 77.7% | OVCAR-3 ovarian 57% | HS 578T breast 99.2% | T-47D breast 78.2%
